Several values for one entry are separate records, joined by “and”; a condition that tells them apart may be missing. Equal entries are not always repeated. A structure can be active in one record and inactive in another. Activity calls are given as the source filed them. Unless noted, calls follow the shape of the dose curve; as a rule, active = well fitted curve in the direction sought with a large enough effect in the repeat runs; inconclusive = weak or mixed curves; inactive = no such curve, though single readings can be large; an effect the other way counts as inactive or inconclusive.

A short description of experiment [1]: qHTS assay to identify small molecule antagonists of the glucocorticoid receptor (GR) signaling pathway - cell viability counter screen (AID 720693). Also: nearly all actives have a fitted effect of over 55% in size. Also: potency is read from the fitted curve at half-maximal effect.
Experiment [2] can be described thus: qHTS assay for identifying genotoxic compounds that show differential cytotoxicity against isogenic chicken DT40 cell lines with known DNA damage response pathways - wild type cell line (AID 743012). Also: nearly all actives have a fitted effect of over 60% in size. Also: potency is read from the fitted curve at half-maximal effect. An outline of the steps:
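Viability by ATP luminescence (CellTiter-Glo, 30 min RT) after 40 h compound treatment at 37 C/5% CO2, using 300 parental DNA repair-proficient DT40 cells per well.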

Experiment [3] can be described thus: qHTS assay for identifying genotoxic compounds that show differential cytotoxicity against isogenic chicken DT40 cell lines with known DNA damage response pathways - Rev3 mutant cell line (AID 743014). Also: nearly all actives have a fitted effect of over 55% in size. Also: potency is read from the fitted curve at half-maximal effect.
The nature of experiment [4]: qHTS assay for identifying genotoxic compounds that show differential cytotoxicity against isogenic chicken DT40 cell lines with known DNA damage response pathways - Rad54/Ku70 mutant cell line (AID 743015). Also: nearly all actives have a fitted effect of over 60% in size. Also: potency is read from the fitted curve at half-maximal effect. On the technique in general: In qHTS, concentration-response curves come from the screen itself.
Experiment [5] can be described thus: qHTS assay to identify small molecule antagonists of the androgen receptor (AR) signaling pathway - cell viability counter screen (AID 743033; also: nearly all actives have a fitted effect of over 45% in size; also: potency is read from the fitted curve at half-maximal effect).
Experiment [6] can be described thus: qHTS assay to identify small molecule antagonists of the androgen receptor (AR) signaling pathway using the MDA cell line - cell viability counter screen (AID 743041; also: nearly all actives have a fitted effect of over 45% in size; also: potency is read from the fitted curve at half-maximal effect). An outline of the steps:
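Viability read by CellTiter-Fluor fluorescence in the same wells as the antagonist screen, added after 15.5 h of a 16 h, 37C exposure. Human breast carcinoma MDA-kb2 AR-luc cells, compounds co-dosed with agonist R1881.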

Experiment [7] can be described thus: qHTS assay to identify small molecule antagonists of the thyroid receptor (TR) signaling pathway - cell viability counter screen (AID 743064). Also: nearly all actives have a fitted effect of over 50% in size. Also: potency is read from the fitted curve at half-maximal effect. Put shortly: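 GH3.TRE-Luc rat pituitary cells carrying a TRE-luciferase reporter were treated with compound plus 1 nM T3 (final) for 23.5 h at 37 °C. Viability was then read in the same wells by CellTiter-Fluor fluorescence after a further 30 min.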

A short description of experiment [8]: qHTS assay to identify small molecule antagonists of the thyroid receptor (TR) signaling pathway (AID 743065). Also: nearly all actives have a fitted effect of over 55% in size. Also: potency is read from the fitted curve at half-maximal effect. Put shortly:
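Antagonism measured as loss of luciferase signal in GH3 cells stably carrying a TRE-luciferase reporter, co-treated with compound and T3 (1 nM final) for 23.5 h at 37 C. Viability was read in the same well by CellTiter-Fluor.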

The nature of experiment [9]: qHTS assay to identify small molecule antagonists of the estrogen receptor alpha (ER-alpha) signaling pathway - cell viability counter screen (AID 743074; calls by dose curve;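 also: HEK293 cells carrying ER-alpha-UAS-bla reporter stimulated with 17beta-estradiol; nearly all actives have a fitted effect of over 45% in size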; also: potency is read from the fitted curve at half-maximal effect).
The target in experiment [10] is Estrogen receptor (Homo sapiens) (UniProt P03372). The experiment is described as follows: qHTS assay to identify small molecule agonists of the estrogen receptor alpha (ER-alpha) signaling pathway (AID 743075; calls by dose curve;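 also: HEK293 GripTite cells with ER-alpha and UAS-driven beta-lactamase reporter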; also: potency is read from the fitted curve at half-maximal effect). Conditions: HEK293 ER-alpha-UAS-bla, beta-lactamase FRET ratio, 18 h; activation: at 70.1 µM (top of the series).
Experiment [11] shares this target. The experiment is described as follows: qHTS assay to identify small molecule agonists of the estrogen receptor alpha (ER-alpha) signaling pathway using the BG1 cell line (AID 743079). Also: potency is read from the fitted curve at half-maximal effect. As to all read-outs here: nearly all actives have a fitted effect of over 20% in size. Conditions: BG1Luc4E2 cells, ERE-luciferase agonist, 22 h; for activation: at 70.3 µM (top of the series).
A further experiment deals with Aromatase (Homo sapiens) (UniProt P11511). The experiment is described as follows: qHTS assay to identify aromatase inhibitors (AID 743083). Also: nearly all actives have a fitted effect of over 55% in size. Also: potency is read from the fitted curve at half-maximal effect.
Experiment [12] can be described thus: qHTS assay to identify small molecule antagonists of the estrogen receptor alpha (ER-alpha) signaling pathway using the BG1 cell line - cell viability counter screen (AID 743081).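 Also: compound given together with 17beta-estradiol as the ER stimulus; nearly all actives have a fitted effect of over 45% in size.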 Also: potency is read from the fitted curve at half-maximal effect.
Experiment [13] relates to thyroid hormone receptor (rat, GH3 cells). The experiment is described as follows: qHTS assay to identify small molecule agonists of the thyroid receptor (TR) signaling pathway (AID 743066; calls by dose curve).
Experiment [14] addresses Estrogen receptor (Homo sapiens) (UniProt P03372). The experiment is described as follows: qHTS assay to identify small molecule antagonists of the estrogen receptor alpha (ER-alpha) signaling pathway (AID 743069; active = well fitted curve in the direction sought with a large enough effect in the signal ratio in the repeat runs, not every such curve was filed as active; inconclusive = weak or mixed curves, or effect the other way; inactive = no such curve, though single readings can be large or run the other way; the % refers to the signal ratio; also: potency is read from the fitted curve at half-maximal effect). An outline of the steps:
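Antagonist mode: compounds in DMSO were co-added with 17beta-estradiol to ER-alpha-bla HEK293 cells (2% charcoal-stripped serum) and left 18 h at 37C. Reporter inhibition was measured as FRET fluorescence after 2 h LiveBLAzer substrate at room temperature.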

Experiment [15] in a line: qHTS assay to identify small molecule antagonists of the estrogen receptor alpha (ER-alpha) signaling pathway using the BG1 cell line (AID 743080; calls by dose curve;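 also: BG1 cells stimulated with 17beta-estradiol alongside compound; nearly all actives have a fitted effect of over 25% in size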; also: potency is read from the fitted curve at half-maximal effect). An outline of the steps:
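BG1Luc4E2, endogenous ER-alpha, 4xERE-luc; 5 d charcoal-stripped FBS, phenol red free; 24 h plating; cpd + 17beta-estradiol 21.5 h, 37 C/5% CO2; CellTiter-Fluor viability 30 min, then ONE-Glo luciferase 30 min RT.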
% is scaled to controls: 0 for no effect and ±100 for the full control effect.

Sequence of Aromatase (Homo sapiens) (P11511 whole entry, looked up): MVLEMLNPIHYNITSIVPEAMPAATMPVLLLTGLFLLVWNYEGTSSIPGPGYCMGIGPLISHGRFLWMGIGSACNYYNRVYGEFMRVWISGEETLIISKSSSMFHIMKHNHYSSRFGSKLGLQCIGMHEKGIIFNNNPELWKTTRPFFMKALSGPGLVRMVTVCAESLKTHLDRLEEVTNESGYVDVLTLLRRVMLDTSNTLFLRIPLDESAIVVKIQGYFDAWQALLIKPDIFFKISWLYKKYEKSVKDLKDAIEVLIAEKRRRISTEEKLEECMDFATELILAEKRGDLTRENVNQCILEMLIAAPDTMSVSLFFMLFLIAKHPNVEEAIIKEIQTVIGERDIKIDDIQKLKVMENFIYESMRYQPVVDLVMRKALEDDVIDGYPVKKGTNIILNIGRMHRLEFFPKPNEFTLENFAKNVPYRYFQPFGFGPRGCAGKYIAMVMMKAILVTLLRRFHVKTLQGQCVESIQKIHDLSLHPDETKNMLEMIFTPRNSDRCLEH
Sequence of Estrogen receptor (Homo sapiens) (P03372 whole entry, looked up): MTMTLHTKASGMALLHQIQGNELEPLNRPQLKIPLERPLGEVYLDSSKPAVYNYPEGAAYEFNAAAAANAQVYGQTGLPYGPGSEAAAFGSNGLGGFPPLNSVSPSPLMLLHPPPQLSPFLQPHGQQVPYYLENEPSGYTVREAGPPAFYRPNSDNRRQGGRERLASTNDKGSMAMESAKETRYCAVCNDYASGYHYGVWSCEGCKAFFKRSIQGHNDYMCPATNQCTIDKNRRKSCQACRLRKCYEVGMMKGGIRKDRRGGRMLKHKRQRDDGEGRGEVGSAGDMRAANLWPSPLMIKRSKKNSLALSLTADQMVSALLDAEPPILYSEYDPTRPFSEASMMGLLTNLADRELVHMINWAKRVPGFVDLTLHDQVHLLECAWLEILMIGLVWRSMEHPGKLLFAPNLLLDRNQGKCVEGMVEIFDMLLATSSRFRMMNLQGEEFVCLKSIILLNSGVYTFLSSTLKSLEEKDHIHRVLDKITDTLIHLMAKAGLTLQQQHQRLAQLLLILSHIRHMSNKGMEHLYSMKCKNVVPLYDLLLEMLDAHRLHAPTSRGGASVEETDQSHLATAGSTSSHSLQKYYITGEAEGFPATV

For `CCCCCCCCCCCCc1ccc(O)cc1`, the Potency was 21.9 µM (active) in experiment [1]; 10.9 µM (active) in experiment [2]; 7.7 µM (active) in experiment [3]; 12.2 µM (active) in experiment [4]; 34.7 µM (active) in [5]; 54.5 µM (active) in experiment [6]. Further, the Potency in experiment [7] was 13.7 µM (active); in experiment [8], 13.7 µM (active); in experiment [9], 49 µM (active); in experiment [10], 3.09 µM [inconclusive] (active); in [11], 0.969 µM (active); in the experiment with Aromatase (Homo sapiens), 48.6 µM (active).

Take `CC(C)(C)CC(C)(C)c1ccc(OCCOCC[N+](C)(C)Cc2ccccc2)cc1`: the Potency is 19.5 µM (active) in experiment [1]; 668 nM (active) and 1.53 µM (active) in experiment [2]; 841 nM (active) and 968 nM (active) in experiment [3]; 1.06 µM (active) and 1.93 µM (active) in experiment [4]; 21.3 µM (active) and 7.75 µM (active) in experiment [5]; 24.8 µM (active) and 38.5 µM (active) in [6]. Also, the Potency in experiment [7] was 16.8 µM (active) and 13.7 µM (active); in [8], 16.8 µM (active) and 13.7 µM (active); in experiment [9], 19 µM (active) and 19.5 µM (active); in experiment [12], “inactive and 61.1 µM (active)”; with Aromatase (Homo sapiens), 23.7 µM (active) and 12.2 µM (active). In addition, in experiment [10], the Potency result is “inactive”.

Regarding `Nc1ccccc1O`, the Potency entry in experiment [1], in experiment [5], in [13], in experiment [14], in [9] and in [10] was “inactive” each time. Further, the Potency is 7.59 µM (active) in experiment [2]; 6.77 µM (active) in experiment [3]; 5.38 µM (active) in [4]; 53.8 µM (active) in experiment [6]; 26.9 µM (active) in experiment [7]; 67.7 µM (active) with Aromatase (Homo sapiens).

With `Cc1c(C)c2c(c(C)c1OC(=O)CCC(=O)O)CC[C@@](C)(CCC[C@H](C)CCC[C@H](C)CCCC(C)C)O2`, the figures for the Potency in experiment [1] and in [7] were 26.8 µM (active) and 23.7 µM (active), respectively. Moreover, the Potency entry in experiment [2], in experiment [3], in experiment [4], in experiment [5], in [6] and in experiment [8] was “inactive” throughout. The Potency result (in [13]; in experiment [9]; in experiment [12]; with Aromatase (Homo sapiens)) was “inactive” each time.

For `Cc1cc(C2CCCCC2)n(O)c(=O)c1`, the Potency entry in experiment [1], in experiment [5], in [6], in [10] and in experiment [12] was “inactive” each time. Further, the Potency in experiment [2] was 1.43 µM (active); in experiment [3], 1.14 µM (active); in [4], 2.54 µM (active); in experiment [7], 2.54 µM (active); in experiment [8], 2.27 µM (active); in experiment [14], 2.88 µM [inhibitor] (active). Moreover, the Potency in [15] is 9.02 µM (active).

With `CCCC1O[C@@H]2C[C@H]3[C@@H]4CCC5=CC(=O)C=C[C@]5(C)[C@H]4[C@@H](O)C[C@]3(C)[C@]2(C(=O)CO)O1` (stereo partly drawn), the Potency entry in [1], in experiment [2], in experiment [5], in experiment [6], in experiment [7] and in experiment [13] was “inactive” in each case. In addition, the Potency result (in experiment [9]; in experiment [12]; with Aromatase (Homo sapiens)) was “inactive” in each case. The Potency result in experiment [3] was “inactive and 48.6 µM (active)”; in [4], “inactive and 68.7 µM (active) and 54.5 µM (active)”.

In the case of `S=c1[nH]c2ccccc2s1`, the Potency entry in [1], in [5], in [6], in experiment [7], in experiment [8] and in experiment [13] was “inactive” in each case. Also, in the experiment with Aromatase (Homo sapiens), the Potency entry is “inactive”. The Potency in experiment [2] was 29.8 µM (active) and 61.1 µM (active); in experiment [3], 29.8 µM (active) and 66.6 µM (active); in experiment [4], 29.8 µM (active) and 64 µM (active); in [9], “inactive and 6.16 µM (active)”.

With `CCOC(=O)O[C@H](C)OC(=O)c1ccc2c(c1)cc(C(=O)NC1CCN(C(C)C)CC1)n2Cc1cc(-c2ccc(Cl)s2)on1`, the Potency is 20.4 µM (active) in experiment [1]; 6.41 µM (active) in [2]; 11.4 µM (active) in experiment [3]; 11.4 µM (active) in [4]; 7.25 µM (active) in experiment [5]; 57.1 µM (active) in experiment [6]. Further, the Potency in [7] was 5.09 µM (active); in experiment [8], 4.54 µM (active); in [9], 45.8 µM (active); with Aromatase (Homo sapiens) it was 14.3 µM (active). Further, the Potency entry in experiment [12] is “inactive”.

In the case of `CCCC(c1cc(C(C)(C)C)c(O)cc1C)c1cc(C(C)(C)C)c(O)cc1C`, the Potency is 11.1 µM (active) in experiment [1]; 12.3 µM (active) in experiment [2]; 12.3 µM (active) in experiment [3]; 12.3 µM (active) in [4]; 22.1 µM (active) in experiment [5]; 27.6 µM (active) in experiment [6]. In addition, the Potency in [7] was 3.9 µM (active); in [8], 3.1 µM (active); in experiment [9], 19.7 µM (active); in the experiment with Aromatase (Homo sapiens), 15.5 µM (active). Further, in [13], the Potency entry was “inactive”.

`CC(=O)S[C@@H]1CC2=CC(=O)CC[C@]2(C)[C@H]2CC[C@@]3(C)[C@@H](CC[C@@]34CCC(=O)O4)[C@H]12`: the Potency in [1] was 49 µM (active); in experiment [2] it was 7.5 µM (active) and 6.11 µM (active); in experiment [3], 9.44 µM (active) and 6.11 µM (active); in experiment [4], 8.41 µM (active) and 6.11 µM (active); in experiment [7] it was 27.3 µM (active); in experiment [14], 12.3 µM [inconclusive] (active). The Potency entry in experiment [15] is “inactive and 48.6 µM (active)”; in the experiment with Aromatase (Homo sapiens) it was 26.6 µM (active) and 27.3 µM (active). The Potency entry in [5], in experiment [6], in experiment [13], in experiment [9], in experiment [10] and in experiment [12] was “inactive” throughout. For the same molecule, the activation in [11] was 7.41% (inactive) and -17.9% (inactive).

As to `CCCC/C=C/CCCCO`, the Potency result in experiment [1], in experiment [2], in experiment [3], in experiment [4], in experiment [5] and in experiment [6] was “inactive” each time. For the same molecule, the Potency entry in [7], in experiment [13], in [14], in [9], in experiment [10] and in experiment [15] was “inactive” in each case. The Potency entry with Aromatase (Homo sapiens) was “inactive”.

With `CC(=O)OCC(C)OC(C)=O` (stereo not drawn), the Potency entry in experiment [1], in experiment [2], in experiment [3], in [4], in [5] and in experiment [6] was “inactive” in each case. Besides, the Potency entry in experiment [7], in [13], in experiment [14], in experiment [9], in experiment [10] and in experiment [15] was “inactive” throughout. The Potency result (in [12]; in the experiment with Aromatase (Homo sapiens)) was “inactive” each time. Also, the activation in [11] is 5.73% (inactive).

In the case of `O=C(OC[C@H]1O[C@@H](OC(=O)c2cc(O)c(O)c(OC(=O)c3cc(O)c(O)c(O)c3)c2)[C@H](OC(=O)c2cc(O)c(O)c(OC(=O)c3cc(O)c(O)c(O)c3)c2)[C@@H](OC(=O)c2cc(O)c(O)c(OC(=O)c3cc(O)c(O)c(O)c3)c2)[C@@H]1OC(=O)c1cc(O)c(O)c(OC(=O)c2cc(O)c(O)c(O)c2)c1)c1cc(O)c(O)c(OC(=O)c2cc(O)c(O)c(O)c2)c1`, the Potency was 16.9 µM (active) in experiment [1]; 5.96 µM (active) in [2]; 10.6 µM (active) and 16.5 µM (active) in experiment [3]; 11.9 µM (active) in experiment [4]; 19 µM (active) in experiment [5]; 22.1 µM (active) in [6]. Moreover, the Potency is 3.35 µM (active) and 16.5 µM (active) in experiment [7]; 3.76 µM (active) and 16.5 µM (active) in [8]; 6.74 µM (active) in experiment [9]; 21.1 µM (active) in [12]. Besides, the Potency entry in experiment [13] was “inactive”.
